Measured values from PubChem BioAssay (NCATS).
Unmarked numbers belong to inactive results. Results filed as inconclusive are left out. Where a call stands in place of a potency, no number is given. The source made the active and inactive calls. Calls come from the whole dose curve; as a rule, active = well fitted curve in the direction sought with a large enough effect; inconclusive = small, poorly fitted or top-dose-only effect, or another doubt; inactive = no such curve, though single readings can be large; an effect the other way counts as inactive or inconclusive.

Legend:
[1] = HPAF-II 24hr Apoptosis Induction qHTS against the NCATS CANVASS Library (AID 1347356)
How it was run: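 Using an 11-point qHTS format, HPAF-II cells in DMEM/10% FBS received compounds for 24 h; doxorubicin titration as control. Caspase-3/7 activity quantified by DEVD-luciferase luminescence.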

[2] = HEK293 18hr Apoptosis Induction qHTS against the NCATS CANVASS Library (AID 1347357)
How it was run: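 Cells seeded at 500/well in DMEM + 10% FBS. Compounds pinned, 11 concentrations. 18 h, 37 degrees C/5% CO2. Caspase-Glo 3/7 added, 15 min RT dark, luminescence read.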

[3] = HPAF-II 12hr Apoptosis Induction qHTS against the NCATS CANVASS Library (AID 1347358)
How it was run: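 Twelve-hour compound exposure of HPAF-II cells in DMEM with 10% FBS, then luminescent Caspase-Glo 3/7 detection after 15 min at room temperature; doxorubicin control.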

[4] = HEK293 24hr Apoptosis Induction qHTS against the NCATS CANVASS Library (AID 1347359)
How it was run: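 HEK293 cells, 500 per well, exposed to an 11-point compound series for 24 hours at 37 degrees C. Caspase 3/7 activity read by Caspase-Glo luminescence (DEVD substrate) after 15 min at room temperature.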

[5] = HPAF-II 18hr Apoptosis Induction qHTS against the NCATS CANVASS Library (AID 1347360)
How it was run: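 Seed HPAF-II cells at 500/well in DMEM + 10% FBS, pin-transfer compounds, incubate 18 hours at 37 degrees C/5% CO2, add Caspase-Glo 3/7 reagent, wait 15 min, read luminescence.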

[6] = HEK293 12hr Apoptosis Induction qHTS against the NCATS CANVASS Library (AID 1347361)
How it was run: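 Cells are seeded, dosed with an 11-point compound series and incubated 12 hours. Caspase-3/7 activity is detected by luminescent DEVD-substrate reagent after 15 minutes at room temperature.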

[7] = system: NAD(P)H diaphorase (Clostridium kluyveri); assay: Diaphorse counterscreen qHTS: Assay Interference Panel against the NCATS CANVASS Library (AID 1347362); note: potency is the fitted concentration of half-maximal effect
How it was run: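 Clostridium kluyveri diaphorase in PBS + 0.01% Tween-20 preincubated 15 min with compounds. Resazurin and NADH then added for 5 min at room temperature in the dark; resorufin fluorescence read (ex 525, em 598).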

[8] = biological target: Luciferin 4-monooxygenase (Photinus pyralis) (UniProt P08659); assay: Firefly luciferase counterscreen qHTS: Assay Interference Panel against the NCATS CANVASS Library (AID 1347363); note: series mostly up to about 57 µM
Chain of Luciferin 4-monooxygenase (Photinus pyralis) (P08659 whole entry, looked up): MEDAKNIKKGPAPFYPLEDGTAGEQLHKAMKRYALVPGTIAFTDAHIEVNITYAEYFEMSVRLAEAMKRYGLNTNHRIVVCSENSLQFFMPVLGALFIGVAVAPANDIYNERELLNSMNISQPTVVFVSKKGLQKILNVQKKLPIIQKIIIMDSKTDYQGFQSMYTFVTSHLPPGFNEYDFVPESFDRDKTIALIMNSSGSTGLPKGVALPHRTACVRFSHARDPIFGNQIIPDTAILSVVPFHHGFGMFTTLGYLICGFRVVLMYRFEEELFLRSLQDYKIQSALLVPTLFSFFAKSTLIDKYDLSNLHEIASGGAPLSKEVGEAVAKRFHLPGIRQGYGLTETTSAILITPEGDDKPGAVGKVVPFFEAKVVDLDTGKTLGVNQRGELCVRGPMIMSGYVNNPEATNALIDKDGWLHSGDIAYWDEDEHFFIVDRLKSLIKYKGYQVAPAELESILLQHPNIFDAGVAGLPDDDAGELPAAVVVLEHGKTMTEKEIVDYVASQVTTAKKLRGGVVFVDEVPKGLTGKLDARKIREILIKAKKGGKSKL
How it was run: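 Purified P. pyralis luciferase (0.04 ug/mL, 4x reagent) added to Tris-acetate buffer with 0.013 mM D-luciferin, 0.013 mM ATP and 13.3 mM Mg-acetate; compounds preincubated 15 min, then luminescence read after 5 min, RT.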

[9] = KB-3-1 Cancer Cell Toxicity qHTS against the NCATS CANVASS Library (AID 1347366); note: nearly all actives have a fitted effect of over 75% in size; note: potency is the fitted concentration of half-maximal effect
How it was run: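 Luminescence from CellTiter-Glo (10 min, room temperature) measured KB-3-1 viability after 72 hr compound exposure at 37C. Cells were seeded at 500/well and tested in an 11-point series.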

[10] = G06 Cancer Cell Toxicity qHTS against the NCATS CANVASS Library (AID 1347368); note: nearly all actives have a fitted effect of over 60% in size; note: potency is the fitted concentration of half-maximal effect
How it was run: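 Quantitative HTS in G06 cells (dog glioma): 72 hr treatment, 11 concentrations, then ATP-based luminescent viability readout; bortezomib 0.1 nM–4.6 uM final as reference.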

[11] = MCF7 Cancer Cell Toxicity qHTS against the NCATS CANVASS Library (AID 1347369); note: potency is the fitted concentration of half-maximal effect
How it was run: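 Cells seeded at 500/well, then compound pinned. Plates incubated 72 hr at 37C, 5% CO2. CellTiterGlo added; luminescence read.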

[12] = qHTS for ATAD5 Antagonist screened against the NCATS CANVASS Library (AID 1347370); note: nearly all actives have a fitted effect of over 65% in size; note: potency is the fitted concentration of half-maximal effect
How it was run: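 HEK293T-ATAD5 luc reporter, 2000 cells/well; 5hr attach; cpd + 10 uM 5-FUrd; 16hr 37C, 5% CO2. Readouts: CellTiter-Fluor fluorescence (1hr), then Amplite luciferase luminescence (30min RT).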

[13] = J3T Cancer Cell Toxicity qHTS against the NCATS CANVASS Library (AID 1347371); note: potency is the fitted concentration of half-maximal effect
How it was run: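 ATP-based cytotoxicity in canine J3T cells: 72 hr exposure at 37C, 11-point titration, CellTiterGlo luminescent detection.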

[14] = 10-beta competent E. coli microbial cell viability qHTS against the NCATS CANVASS Library (AID 1347376); note: series mostly up to about 46 µM
How it was run: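 Overnight 37C exposure of 10-beta E. coli (0.2 OD) to an 11-point concentration series; ATP-based luminescence after 20 min room-temperature reagent incubation; daunomycin as control.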

[15] = qHTS for Inflammasome Signaling Inhibitors: IL-1-beta AlphaLISA screen against the NCATS CANVASS Library (AID 1347379);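 note: human THP-1 cells primed with LPS then triggered with ATP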;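 for potency: secreted IL-1B measured as AlphaLISA emission at 615 nm; potency is the fitted concentration of half-maximal effect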
How it was run: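 THP-1, 1 hr compound pre-incubation, then LPS 250 ng/mL + ATP 1.25 mM (final); 16 hr total with compound; IL-1B AlphaLISA, ex 680/em 615 nm; 11-point qHTS, up to 57.5 uM final.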

[16] = Inflammasome Signaling qHTS Counterscreen: IL-1-beta AlphaLISA counterscreen against the NCATS CANVASS Library (AID 1347381);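 note: cell-free check with purified IL-1β in medium and no THP-1 cells; series mostly up to about 57 µM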
How it was run: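 Here, no cellular stimulation occurs; compounds in an 11-point series meet 4 pg purified IL-1-beta directly. Bead-based AlphaLISA detection follows (1 h acceptor/antibody, then 30 min donor, dark, room temperature), with excitation at 680 nm.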

[17] = Cytotoxicity qHTS for assessment of Hepg2 cells membrane integrity screened against the NCATS CANVASS Library (AID 1347387)
How it was run: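 Membrane damage in HepG2 monolayers was estimated from released LDH, measured with CytoTox-ONE (ex 560/em 590 nm), after 5 hr treatment across 0.59 nM - 46 uM final.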

[18] = qHTS for activators of dead-cell proteases activity screened against the NCATS CANVASS Library (AID 1347392);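 note: luminescence from protease leaking out of membrane-damaged cells cleaving impermeant substrate; rising signal means more cytotoxicity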
How it was run: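 HepG2, 2000 cells/well, 18 h attach; cpd 11-pt, 5 h 37C 5% CO2; CytoTox-Glo (AAF-aminoluciferin) 15 min RT; luminescence read.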

[19] = Redox Reaction Profiling qHTS: Assay Interference Panel against the NCATS CANVASS Library (AID 1347401); note: potency is the fitted concentration of half-maximal effect
How it was run: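 Fluorescence read-out (525 nm excitation, 598 nm emission) at time zero and after 15 min in the dark tracked resorufin formation. Mix: 5 uM resazurin, 200 uM DTT, HEPES pH 7.3 buffer with NaCl.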

[20] = qHTS for H2AX Agonists against the NCATS CANVASS Library (AID 1347378);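 note: phospho-H2AX S139 level in CHO-K1 lysates by TR-FRET emission ratio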
How it was run: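 CHO-K1, 1000 cells/well, o/n 37C; cpd several conc, 3 hr 37C, 0.76% DMSO; lyse 30 min RT; cryptate anti-pH2AX(S139) + d2 anti-H2AX, 24 hr RT; HTRF 665/620.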

Structure (SMILES)	outcome [1]	Potency [2]	Potency [3]	Potency [4]	Potency [5]	outcome [6]	Potency [7]	Potency [8]	Potency [9]	Potency [10]	Potency [11]	Potency [12]	Potency [13]	outcome [14]	Potency [15]	outcome [16]	outcome [17]	Potency [18]	Potency [19]	Potency [20]
C[n+]1cc2cc(C(N)=O)[nH]c3c(=N)c(Cl)c(N)c1c23	inactive	inactive	inactive	inactive	inactive	inactive	15.3 µM (active)	inactive	inactive	5.26 µM (active)	inactive	inactive	inactive	inactive	inactive	inactive	inactive	inactive	1.92 µM (active)	
CC[C@H]1[C@H](C)[C@H](c2cc(OC)c(OC)cc2OC)[C@@H](C)[C@H](c2cc(OC)c(OC)cc2OC)[C@@]12C=C(OC)C(=O)C=C2OC	inactive		inactive		inactive		21.6 µM (active)	inactive		23.5 µM (active)	inactive		inactive	inactive		inactive	inactive	inactive	inactive	inactive
CN1CC[C@]2(c3cccc4c3N[C@H]3N(C)CC[C@@]43[C@]34CCN(C)[C@H]3Nc3ccccc34)c3ccccc3N[C@H]12	inactive	inactive	inactive	inactive	inactive	inactive	inactive	inactive		7.43 µM (active)	11.7 µM (active)	inactive	9.35 µM (active)	inactive	21.7 µM (active)	inactive	inactive	inactive	inactive	inactive
C/C(=C\CC[C@@H](C)[C@H]1CC[C@]2(C)C3=CCC4C(C)(C)[C@@H](O)C[C@@H](O)[C@]4(C)C3[C@H](O)C[C@@]12C)CO (some centres undefined)	inactive	inactive	inactive	inactive	inactive	inactive		inactive	inactive	inactive	inactive	inactive	inactive	inactive	inactive	inactive	inactive	inactive	inactive	inactive
C/C=C/C1C=CC2CC(C)CC(C)C2C1C(=O)CC(=O)NC(CO)C/C=C/CCCCC (centres undefined)	inactive	inactive	inactive	inactive	inactive	inactive		inactive	inactive	1.32 µM (active)		23.4 µM (active)	inactive	inactive		inactive	inactive	inactive	inactive	inactive
C/C=C(/C)c1c(Cl)c(O)c(C)c2c1Oc1c(Cl)c(O)c(Cl)c(C)c1C(=O)O2	inactive	inactive	inactive	inactive	inactive	inactive	inactive	inactive	inactive	inactive	inactive	inactive		inactive	inactive	inactive	inactive	inactive	inactive	inactive
COc1cc(O)c(C(=O)[C@@H]2[C@H](CC=C(C)C)C(C)=CC[C@H]2c2ccccc2)c(O)c1				inactive		inactive	inactive	inactive	20.9 µM (active)	inactive		inactive	inactive	inactive		inactive	inactive	inactive	inactive	inactive
C=C1CC[C@@H](O[C@H]2C[C@@](O)([C@H](C)NC(=O)c3[nH]c(C)c(Cl)c3Cl)[C@H](O)[C@@H](C)O2)[C@@H]2C=C[C@H](C)C(/C(O)=C3/C(=O)[C@H](C(C)C)N([C@@H]4O[C@H](C)[C@H](OC(N)=O)[C@H](OC(C)=O)[C@@H]4OC)C3=O)[C@@H]12 (some centres undefined)	inactive	inactive	inactive	inactive	inactive	inactive	inactive	inactive	inactive		inactive	inactive	inactive	inactive	inactive	inactive	inactive	inactive		inactive
C/C=C(/C)c1cc(O)c(C)c2c1Oc1cc(O)cc(C)c1C(=O)O2	inactive	inactive	inactive	inactive	inactive	inactive	inactive	inactive	inactive	inactive	inactive		inactive	inactive	inactive	inactive	inactive	inactive	inactive	inactive
CCC(=O)CCCCC[C@@H]1NC(=O)[C@H]2CCCCN2C(=O)[C@H](C(C)C)NC(=O)[C@H](Cc2cn(OC)c3ccccc23)NC1=O	inactive	inactive	inactive	inactive	inactive	inactive	inactive	inactive	7.43 µM (active)	4.69 µM (active)		inactive	11.8 µM (active)	inactive		inactive	inactive	inactive	inactive	
COC12OC1(C13OC1(OC)C(=O)c1cc4cc(C)oc(=O)c4c(O)c1C3O)C(O)c1c(cc3cc(C)oc(=O)c3c1O)C2=O (centres undefined)	inactive	inactive	inactive	inactive	inactive	inactive	inactive	inactive	inactive	inactive	inactive	inactive	inactive	inactive	inactive	inactive	inactive	inactive		inactive
C=C[C@@]1(C)CC[C@@H]([C@H](C)C(=O)/C=C/C(C)(C)O)O1	inactive	inactive	inactive	inactive	inactive	inactive	inactive	inactive			inactive		23.5 µM (active)	inactive		inactive	inactive	inactive		inactive
